Test results as given in PubChem BioAssay AID2227 (Johns Hopkins Ion Channel Center, 2009).
The campaign covered roughly 310,000 compounds. About 1,300 (0.42%) were called active.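 The calls were made as follows: active = B-score of calcium response area above 5 SD of library B-scores, with initial fluorescence ratio within 5 SD of library; inactive = the rest.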 The list comes from a sample in which actives are over-represented; it also holds similar structures and randomly drawn compounds.

Target: Short transient receptor potential channel 4 (Mus musculus) (UniProt Q9QUQ5)
Assay: positive allosteric modulators of TRPC4, primary screen, cell-based, mouse TRPC4beta, HEK293 mu-opioid, Fluo-4 calcium (AID 2227);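 as to B-score: B-score of integrated fluorescence ratio over time as area under calcium response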
Details: DAMGO EC20, Fluo-4 Ca2+ flux, at 10 µM; active compounds read high

Short transient receptor potential channel 4 (Mus musculus), sequence (Q9QUQ5 whole entry, looked up): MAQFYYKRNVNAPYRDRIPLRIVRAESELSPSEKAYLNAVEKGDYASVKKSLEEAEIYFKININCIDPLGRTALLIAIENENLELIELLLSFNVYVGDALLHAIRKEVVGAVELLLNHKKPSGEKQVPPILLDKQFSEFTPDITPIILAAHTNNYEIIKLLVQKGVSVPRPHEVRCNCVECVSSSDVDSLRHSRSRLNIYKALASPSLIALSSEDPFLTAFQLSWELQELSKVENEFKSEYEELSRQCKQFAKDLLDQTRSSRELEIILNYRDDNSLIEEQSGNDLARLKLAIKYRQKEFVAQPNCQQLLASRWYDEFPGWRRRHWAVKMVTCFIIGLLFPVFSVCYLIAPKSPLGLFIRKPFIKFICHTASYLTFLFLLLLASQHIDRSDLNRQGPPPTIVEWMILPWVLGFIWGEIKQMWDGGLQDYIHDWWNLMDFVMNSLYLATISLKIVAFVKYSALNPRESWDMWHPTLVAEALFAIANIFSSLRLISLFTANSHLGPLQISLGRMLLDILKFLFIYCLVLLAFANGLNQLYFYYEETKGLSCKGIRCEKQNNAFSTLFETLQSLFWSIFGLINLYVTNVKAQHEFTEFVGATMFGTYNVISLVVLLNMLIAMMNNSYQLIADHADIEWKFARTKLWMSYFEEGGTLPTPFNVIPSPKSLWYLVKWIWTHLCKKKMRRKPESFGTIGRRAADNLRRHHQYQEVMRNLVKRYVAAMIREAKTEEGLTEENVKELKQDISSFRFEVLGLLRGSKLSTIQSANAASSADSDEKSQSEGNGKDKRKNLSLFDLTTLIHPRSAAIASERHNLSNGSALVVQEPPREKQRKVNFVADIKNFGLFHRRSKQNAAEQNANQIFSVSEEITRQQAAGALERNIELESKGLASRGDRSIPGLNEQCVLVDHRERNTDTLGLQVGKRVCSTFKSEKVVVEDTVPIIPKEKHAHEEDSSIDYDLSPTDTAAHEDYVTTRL

| Structure (SMILES) | B-score |
| --- | --- |
| CCOC12CC(C)(C)CC(C)(CC3=C1C(=O)CC(C)(C)C3)C2 (stereo not drawn) | inactive |
| COc1ccc(S(=O)(=O)NC(C)c2ccccc2)cc1C(=O)N1CCCCC1 (stereo not drawn) | inactive |
| C/C(=N\NC(=O)c1cc(-c2ccc(O)cc2)nc2ccccc12)c1cccnc1 | inactive |
| CCCCCCn1cc(C(=O)O)c(=O)c2cc(F)c(N3CCCCC3)cc21 | 12 (active) |
| COC(=O)C1=C(C)NC2=C(C(=O)c3ccccc32)C1c1ccc(-c2ccc(C(=O)O)cc2)o1 (stereo not drawn) | 16 (active) |
| C=CCn1c(SCC(=O)/C(C#N)=C(\C)N)nc2sc(C)c(C)c2c1=O | inactive |
| N=c1c2c3c(sc2ncn1CCCN1CCOCC1)CCCCC3 | inactive |
| Cc1ccc(C(=O)NCCc2nnc(SCC(=O)Nc3cccc(C(=O)O)c3)n2C)cc1 | inactive |
| NC(=O)C1(N2CCCCC2)CCN(C(=O)c2ccc(C#Cc3ccccc3)o2)CC1 | inactive |
| CC(=O)Nc1ccc(S(=O)(=O)N2CCN(CCCOc3cc(C)ccc3C)CC2)cc1 | 32 (active) |
| O=C(c1ccc(NS(=O)(=O)c2ccc3[nH]c(=O)[nH]c3c2)cc1)N1CCCCC1 | inactive |
| CSc1nnc(C2CCCN(CC(=O)Nc3ccccc3N3CCOCC3)C2)n1C(C)C (stereo not drawn) | inactive |
| Cc1cccc(NC(=O)c2cccc(S(=O)(=O)N3CCCC3)c2)n1 | inactive |
| CCn1cc(C(=O)N2CC=C(c3ccccc3)CC2)c(=O)c2ccc(C)nc21 | inactive |
| Cc1ccc(N2C(=O)C(NC(=O)c3c(F)cccc3F)(C(F)(F)F)C3=C2CC(C)(C)CC3=O)cc1 (stereo not drawn) | 119 (active) |
| c1ccc(Cc2ccc(OCCn3ccnc3)cc2)cc1 | inactive |
| CC(=O)C12CC(C)=C(C)CC1CC1C3CCC4=CC(=O)CCC4(C)C3CCC12C (stereo not drawn) | 11 (active) |
| COc1cccc(NC(=O)CSc2nccn(-c3ccc4c(c3)OCCO4)c2=O)c1 | inactive |
| Cc1cccc(N2CCN(C(=O)c3cnn4c(C(F)F)cc(-c5ccccc5)nc34)CC2)c1C | inactive |
| Cc1cccn2c(=O)c(/C=C(\C#N)C(N)=O)c(N3CCCCCC3)nc12 | 12 (active) |
| Clc1cccc(Cl)c1OCCOCCNCc1ccccc1 | inactive |
| CCOC(=O)NN1C(=O)c2ccccc2NC1c1ccccc1O (stereo not drawn) | inactive |
| O=S(=O)(c1ccccc1)c1nc(Cc2ccccc2)oc1N1CCOCC1 | inactive |
| O=S(=O)(c1ccccc1)c1nc(-c2ccccc2)oc1NCCCN1CCOCC1 | inactive |
| CC1=C(C(=O)OCC2CCCCC2)C(c2ccc(F)cc2)NC(=O)N1 (stereo not drawn) | inactive |
| CN1CCN(c2ccc(CNS(=O)(=O)c3cccc(F)c3)cc2)CC1 | inactive |
| C#CCCCc1nc2ccccc2c(=O)n1N | inactive |

| Structure (SMILES) | B-score |
| --- | --- |
| CC(NS(=O)(=O)c1ccc(Br)cc1)C(=O)NCC1CCCO1 (stereo not drawn) | inactive |
| CC(=O)O[C@]1(C(C)=O)CC[C@H]2[C@@H]3C=C(C)C4=CC(=O)CC[C@]4(C)[C@H]3CC[C@@]21C | inactive |
| O=S(=O)(c1ccc(Br)cc1)c1nc(-c2ccccc2)oc1N1CCOCC1 | 11 (active) |
| CC1CN(CCOc2ccccc2[N+](=O)[O-])CC(C)O1 (stereo not drawn) | inactive |
| O=C(CN1CCN(c2ncc(C(F)(F)F)cc2Cl)CC1)Nc1ccc2c(c1)OCO2 | 10 (active) |
| COCCCNC(=O)/C(C#N)=C/c1c(N2CCCCCC2)nc2ccccn2c1=O | inactive |
| Cc1cc(C(=O)Nc2ccccc2N2CCOCC2)c2ccccc2n1 | inactive |
| CC(=O)c1c(C)n(-c2ccc(N(C)C)cc2)c2ccc(OCC(N)=O)cc12 | inactive |
| C/C(=N\N1CCN(Cc2ccc(C)cc2)CC1)c1ccco1 | inactive |
| CC(C)Oc1ccc(CC(=O)NNC(=S)Nc2ccc(Br)cc2)cc1 | inactive |
| Cc1ccc(CN2CCN(/N=C/c3ccco3)CC2)c(C)c1 | inactive |
| NC(N)=N/N=C/c1ccc(Cl)c([N+](=O)[O-])c1 | 16 (active) |
| O=C(NC1CC1)C1=C[C@H](c2c[nH]c3ccccc23)C[C@H](OCc2ccc(CO)cc2)O1 | 11 (active) |
| COc1ccc(OCCn2ccnc2C)cc1 | inactive |
| Cc1cccn2c(=O)c(C=O)c(Nc3ccc(S(N)(=O)=O)cc3)nc12 | inactive |
| Cc1ccccc1OC/C(O)=C(\C#N)c1nc2ccccc2[nH]1 | inactive |
| CCn1cc(C(=O)NCCO)c(=O)c2cc(F)c(N3CCN(C)CC3)cc21 | inactive |
| COc1ccccc1NC(=O)c1cc(Cl)nc2ccccc12 | inactive |
| O=C(Nc1cccc(Cl)c1N1CCOCC1)c1cccnc1 | inactive |
| Cc1ccc(CN2CCN(c3ncccn3)CC2)c(C)c1 | inactive |
| O=C(O)c1ccc(Cn2c(=S)[nH]c3cc(Cl)ccc3c2=O)cc1 | inactive |
| CCn1cc(C(=O)NCC(=O)NC(C)(C)CO)c(=O)c2cc3c(cc21)OCO3 | inactive |
| COc1ccc(CSc2nnnn2-c2ccc(C(=O)O)cc2)cc1 | inactive |
| Cc1ccc(S(=O)(=O)N2CCN(C(=O)Cc3sc(C)nc3-c3ccc(F)cc3)CC2)c(C)c1 | inactive |
| CCCCN(CC)C(=O)C1CCCN(S(=O)(=O)c2cccc3nsnc23)C1 (stereo not drawn) | inactive |
| Cc1cc(S(=O)(=O)c2cc3ccc(O)c(C)c3oc2=O)ccc1F | inactive |
